Assay results as given in PubChem BioAssay (EPA / NIEHS).
Records with an inconclusive call do not appear. Calls of active or inactive are those of the source. How the source made its calls, unless noted: active means hit-call score of the fitted dose curve at least 0.9, where 1 is the maximum; inconclusive means response in the unintended direction; inactive means score below 0.9.

Tests used:
[1] = Tanguay_ZF_120hpf_TRUN_legacy: (Legacy) Oregon State University Tanguay Lab 120 Hour Post-fertilization zebrafish Assay for Truncated Body (AID 2283655)
Procedure, shortened: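 Truncated body is recorded as a binary endpoint at 120 hpf by brightfield imaging of wild-type 5D larvae. Exposure runs statically from 6 hpf at 28C with 0.64% DMSO; embryos dying earlier are not scored.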

[2] = Tanguay_ZF_120hpf_NC_legacy: (Legacy) Oregon State University Tanguay Lab 120 Hour Post-fertilization zebrafish Assay for Notochord and Tail Malformation (AID 2283656)
Procedure, shortened: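 Binary scoring of notochord distortion by brightfield microscopy; embryos dying were not scored. Wild-type Tropical 5D embryos, chorion removed, exposed singly and statically from 6 to 120 hpf, 28C, sealed, 0.64% DMSO.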

[3] = read-out: solute carrier (SLC10A1), SLC10A1 (gene 6554); test: LTEA_HepaRG_SLC10A1: Life Technologies and Expression Analysis (LTEA) Assay for solute carrier (SLC10A1) using HepaRG (AID 2283657; active means hit-call score of the fitted dose curve at least 0.9, where 1 is the maximum; inactive means score below 0.9); conditions: mRNA level, 48 h; actives raise or lower the signal
Procedure, shortened: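 HepaRG, 48 h exposure, 8-pt half-log curve from 100 uM in 0.5% DMSO, duplicates. Read-out: TaqMan qRT-PCR of SLC10A1 mRNA, normalized to three housekeeping genes. Gain/loss fit vs DMSO baseline.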

[4] = read-out: matrix metalloproteinase-1 (MMP1), MMP1 (gene 4312); test: LTEA_HepaRG_MMP1: Life Technologies and Expression Analysis (LTEA) Assay for matrix metalloproteinase-1 (MMP1) using HepaRG (AID 2283658; active means hit-call score of the fitted dose curve at least 0.9, where 1 is the maximum; inactive means score below 0.9); conditions: mRNA level, 48 h; actives raise or lower the signal
Procedure, shortened: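 HepaRG, ~100,000 cells/well, 48 h pre-culture; serum-free induction medium; test chemical 8 conc (max 100 uM, half-log), duplicate, 48 h; 0.5% DMSO; qRT-PCR MMP1, housekeeping-normalized; gain/loss fit vs DMSO.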

[5] = Tanguay_ZF_120hpf_TR_legacy: (Legacy) Oregon State University Tanguay Lab 120 Hour Post-fertilization zebrafish Assay for Touch Response (AID 2283667)
Procedure, shortened: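 Binary touch-response call at 120 hpf, analysed as gain of signal versus DMSO baseline. Wild-type 5D larvae, static exposure at 28C, 0.64% DMSO final; 5uM trimethyltin chloride as positive control.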

[6] = read-out: Cytochrome P450 (CYP24A1_1), CYP24A1 (gene 1591); test: LTEA_HepaRG_CYP24A1_1: Life Technologies and Expression Analysis (LTEA) Assay for Cytochrome P450 (CYP24A1_1) using HepaRG (AID 2283671; active means hit-call score of the fitted dose curve at least 0.9, where 1 is the maximum; inactive means score below 0.9); conditions: mRNA level, 48 h; actives raise or lower the signal
Procedure, shortened: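 Readout is CYP24A1 transcript level by qRT-PCR, normalized to three housekeeping genes, with gain or loss of signal fitted against 0.5% DMSO. Human HepaRG cells received compound for 48 h at up to 100 uM.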

[7] = CCTE_Padilla_ZF_144hpf_TERATOSCORE: (Legacy) CCTE's 144 Hour Post-fertilization zebrafish Assay Teratoscore, Padilla Lab (AID 2283679; active means hit-call score of the fitted dose curve at least 0.9, where 1 is the maximum; inactive means score below 0.9;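 on AC50: zebrafish embryos with chorions exposed by immersion from 6-8 hpf to 5 dpf with daily renewal; teratogenicity score from eye scoring of death hatching and malformations at 144 hpf; higher score means more developmental defects relative to DMSO baseline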)
Procedure, shortened: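 Larvae scored by eye at 144 hpf for death, hatching and malformations after a day in clean Hanks'. Before that, daily-renewed exposure at 80 uM (0.4% DMSO, 26C) from roughly 6-8 hpf through 5 dpf, 4 embryos per chemical.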

[8] = system: Thyroperoxidase (TPO), gene 54314; test: CCTE_Simmons_AUR_rTPO: CCTE's Amplex UltraRed Assay for Thyroperoxidase (TPO) Inhibition, Simmons Lab (AID 2283662);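 further: potency for loss of signal meaning inhibition of peroxidase activity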
Procedure, shortened: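 Endpoint is decreased Amplex UltraRed fluorescence after a 30-min, 37C reaction of rat thyroid microsomes with 300 uM H2O2. Eight test concentrations (5 nM–87.5 uM final) in 0.5% DMSO, three biological replicates each.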

[9] = CCTE_Simmons_CellTiterGLO_HEK293T: Viability Assessment in CCTE's Assays for Thyroperoxidase (TPO) Inhibition, Simmons Lab (AID 2283665);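 on AC50: cells exposed to compound for 24 h before readout; actives reduce ATP signal below DMSO vehicle meaning cytotoxicity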
Procedure, shortened: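 Luciferase-coupled ATP content after 24 h exposure gives viability; 8-point series from 5 nM to 87.5 uM final in 0.5% DMSO. Human HEK293T cells, 1% FBS medium, three biological replicates, dichlone positive control.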

[10] = STM_H9_OrnithineISnorm_perc: Stemina devTOX quickPredict H9 human embryonic stem cell (hESC)-based Assay for Ornithine (ORN) Metabolite Biomarker, Normalized (AID 2283712; active means hit-call score of the fitted dose curve at least 0.9, where 1 is the maximum; inactive means score below 0.9;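 further: ornithine released into spent medium during last day measured by mass spectrometry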)
Procedure, shortened: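 Ornithine in spent medium from the last 24 h of a 72 h exposure, deproteinised and quantified by UPLC-HRMS against an isotope-labelled internal standard, expressed relative to 0.1% DMSO. Pluripotent H9 cells; compound refreshed every 24 h.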

## C=C(C)C(=O)OCCC(F)(F)C(F)(F)C(F)(F)C(F)(F)C(F)(F)C(F)(F)F
[1]
  outcome: inactive
[2]
  outcome: inactive
[3]
  outcome: inactive
[4]
  outcome: inactive
[5]
  outcome: inactive
[6]
  outcome: inactive
[7]
  outcome: inactive

## CCCCCCCCCCCCN1CCCC1=O
[1]
  AC50: 34.7 µM (active)
[2]
  outcome: inactive
[8]
  AC50: 17.4 µM (active)
[9]
  AC50: 14.9 µM (active)
[5]
  outcome: inactive
[7]
  AC50: 8.11 µM (active)

## O=c1c(-c2ccc(O)cc2)coc2cc(O)ccc12
[1]
  outcome: inactive
[2]
  outcome: inactive
[8]
  AC50: 9.2 µM (active)
[9]
  AC50: 0.393 µM (active)
[5]
  outcome: inactive
[7]
  outcome: inactive

## CCCCCCCCCCCCc1ccccc1S(=O)(=O)O
[1]
  outcome: inactive
[2]
  outcome: inactive
[8]
  AC50: 37.3 µM (active)
[9]
  AC50: 33.9 µM (active)
[5]
  outcome: inactive
[7]
  AC50: 3.26 µM (active)
[10]
  AC50: 0.00695 µM (active)

## CCCCCCCC(=O)O
[1]
  outcome: inactive
[2]
  outcome: inactive
[5]
  outcome: inactive

## C#C[C@]1(O)CC[C@H]2[C@@H]3CCC4=CC(=O)CC[C@@H]4[C@H]3CC[C@@]21C
[1]
  outcome: inactive
[2]
  outcome: inactive
[3]
  AC50: 9.92 µM (active)
[4]
  outcome: inactive
[8]
  AC50: 64.9 µM (active)
[9]
  AC50: 66 µM (active)
[5]
  outcome: inactive
[6]
  outcome: inactive
[7]
  AC50: 16.1 µM (active)
[10]
  AC50: 74.6 µM (active)

## CC(C)CCCCCCOC(=O)CCCCC(=O)OCCCCCCC(C)C
[1]
  outcome: inactive
[2]
  outcome: inactive
[5]
  outcome: inactive

## ClC1=C(Cl)C(Cl)(Cl)C(Cl)=C1Cl
[1]
  outcome: inactive
[2]
  outcome: inactive
[3]
  outcome: inactive
[4]
  outcome: inactive
[6]
  outcome: inactive
[7]
  AC50: 4.87 µM (active)

## CC(=O)NC1(c2cccc(F)c2)CCN(CC[C@@]2(c3ccc(Cl)c(Cl)c3)CN(c3ccccc3)C(=O)CO2)CC1
[1]
  outcome: inactive
[2]
  outcome: inactive
[5]
  outcome: inactive

## CCCCCCCCOC(=O)CCCCCCCCC(=O)OCCCCCCCC
[1]
  outcome: inactive
[2]
  outcome: inactive
[5]
  outcome: inactive
[7]
  outcome: inactive

## CC(C)(C)c1cc(C(C)(C)C)c(O)c(C(C)(C)C)c1
[1]
  outcome: inactive
[2]
  outcome: inactive
[3]
  outcome: inactive
[4]
  outcome: inactive
[8]
  AC50: 2.65 µM (active)
[9]
  AC50: 9.06 µM (active)
[5]
  outcome: inactive
[6]
  outcome: inactive
[7]
  AC50: 7.36 µM (active)

## Oc1cc2ccccc2c2ccccc12
[1]
  AC50: 38.3 µM (active)
[2]
  outcome: inactive
[8]
  AC50: 1.72 µM (active)
[9]
  AC50: 1.4 µM (active)
[5]
  AC50: 38.8 µM (active)
[7]
  AC50: 4.98 µM (active)

## CC1=C(/C=C/C(C)=C/C=C/C(C)=C/C(=O)O)C(C)(C)CCC1
[1]
  AC50: 0.168 µM (active)
[2]
  AC50: 0.272 µM (active)
[8]
  AC50: 25 µM (active)
[5]
  AC50: 0.0914 µM (active)
[7]
  AC50: 0.0081 µM (active)
[10]
  AC50: 0.0785 µM (active)

## CCCOC(=O)c1ccc(O)cc1
[1]
  AC50: 32.9 µM (active)
[2]
  outcome: inactive
[5]
  AC50: 41.5 µM (active)
[7]
  AC50: 14.9 µM (active)

## CCCCC(CC)COC(=O)CCCCC(=O)OCc1ccccc1 (configuration not stated)
[1]
  outcome: inactive
[2]
  outcome: inactive
[5]
  outcome: inactive

## CCc1nn(C2CCCCC2)c2cc(C3(C#N)CCC(C(=O)O)CC3)ccc12 (configuration not stated)
[1]
  AC50: 0.171 µM (active)
[2]
  outcome: inactive
[5]
  AC50: 2.48 µM (active)
[7]
  AC50: 0.263 µM (active)

## CC(C)(C)c1ccc(O)c(C(C)(C)C)c1
[1]
  outcome: inactive
[2]
  outcome: inactive
[8]
  AC50: 13.6 µM (active)
[9]
  AC50: 6.68 µM (active)
[5]
  outcome: inactive
[7]
  AC50: 7.38 µM (active)

## O=C(O)c1ccccc1C(c1ccc(O)cc1)c1ccc(O)cc1
[1]
  outcome: inactive
[2]
  outcome: inactive
[8]
  AC50: 4.26 µM (active)
[9]
  outcome: inactive
[5]
  outcome: inactive
[7]
  outcome: inactive

## CC(=O)CC(C)(C)O
[1]
  outcome: inactive
[2]
  outcome: inactive
[5]
  outcome: inactive
[7]
  outcome: inactive

## Nc1cccc2c(N)cccc12
[1]
  outcome: inactive
[2]
  outcome: inactive
[8]
  AC50: 2.06 µM (active)
[9]
  AC50: 30.1 µM (active)
[5]
  outcome: inactive
[7]
  AC50: 48.9 µM (active)
[10]
  outcome: inactive

## CCOC(=O)CC(O)(CC(=O)OCC)C(=O)OCC
[1]
  outcome: inactive
[2]
  outcome: inactive
[5]
  outcome: inactive

## NC(=O)N1C(=O)C(C(=O)c2cc(Cl)cs2)c2cc(F)c(Cl)cc21 (configuration not stated)
[1]
  outcome: inactive
[2]
  outcome: inactive
[5]
  outcome: inactive
[7]
  AC50: 4.57 µM (active)
